From PubChem BioAssay
B2AR arrestin ag = qHTS assay of beta-arrestin-biased ligands of beta2-adrenergic receptor: NCGC Sytravon Library Screen | Beta-2 adrenergic receptor (Homo sapiens), P07550 | HTLA Tango cells, beta-arrestin recruitment, luciferase luminescence, 18 h | Potency, µM (series often up to 46.1 µM), actives largely listed as activators | 44,000 tested, under 10 active | AID 1347077, 2019;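 note: potency is the fitted concentration of half-maximal effect; 0% = DMSO and full agonism = EC100 isoproterenol or metaproterenol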
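Tango cells (recombinant beta2-AR, beta-arrestin, tTA-driven luciferase), 1500/well in DMEM 1% FBS, treated 18 h at 37 °C with compounds up to 46 µM; luciferin mix added, luminescence read after 15 min; %activity curves fitted and curve-classed.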
DRV1 agonist = qHTS for Agonists of Human Resolvin D1 Receptor DRV1 | Probable G-protein coupled receptor 32 (Homo sapiens), O75388 | CHO-K1 GPR32 beta-arrestin PathHunter luminescence, 90 min; zero percent set by DMSO-only wells | activation, % at 76.9 µM | actives 2.5% (n = 48,000) | AID 1346428, 2018;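 active = activation of at least 60% and not above a set upper limit, about 1 call in 100 departs from these limits; inconclusive = activation of 40% to 60%, or above that upper limit; inactive = activation under 40%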; note: 0% is about no effect
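Step 1: seed CHO-K1 GPR32 beta-arrestin cells, 2,500/well, overnight at 37 °C. Step 2: add compounds, 90 min at 37 °C. Step 3: detection reagent, 1 h ambient, then luminescence.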
GALC G270D act = A Novel Cell-Based Assay to Identify Small Molecules for B -Galactocerebrosidase. P54803. actives 0.1% (n = 45,000). Potency, µM (doses to about 57.5 µM), most hits filed as activators. AID 1159614, 2016. 145M-Twi-hGALC-G270D cells (Twitcher mouse brain line with human GALC G270D), HMU-beta-Gal fluorescence, 48 h; note: potency is the fitted concentration of half-maximal effect; 0% is about no effect; nearly all actives have a fitted effect of over 65% in size
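Live 145M-Twi cells (Twitcher mouse brain-derived, GALC-null) stably expressing human GALC-G270D, with a wild-type GALC line, were compound-treated. Residual GALC activity was then read as fluorescence from 0.1 mM final HMU-β-gal at pH 5.2; higher signal means activation.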
FH mod = Identification of activators of human fumarate hydratase by quantitative high-throughput screening; AID 1347055, 2019; actives 0.22% (n = 54,000); Fumarate hydratase, mitochondrial (Homo sapiens), P07954; FH coupled MDH/diaphorase resazurin fluorescence, 15 min; Potency, µM (doses to about 79.9 µM), for the others: at the top dose activity change, negative = inhibition, hits mostly inhibitors; note: potency is the fitted concentration of half-maximal effect; % is set by controls: 0 for no effect and ±100 for the full control effect; the screen sought activators but most active calls are inhibition curves; nearly all actives have a fitted effect of over 45% in size
Target sequence (P07954 whole entry, looked up): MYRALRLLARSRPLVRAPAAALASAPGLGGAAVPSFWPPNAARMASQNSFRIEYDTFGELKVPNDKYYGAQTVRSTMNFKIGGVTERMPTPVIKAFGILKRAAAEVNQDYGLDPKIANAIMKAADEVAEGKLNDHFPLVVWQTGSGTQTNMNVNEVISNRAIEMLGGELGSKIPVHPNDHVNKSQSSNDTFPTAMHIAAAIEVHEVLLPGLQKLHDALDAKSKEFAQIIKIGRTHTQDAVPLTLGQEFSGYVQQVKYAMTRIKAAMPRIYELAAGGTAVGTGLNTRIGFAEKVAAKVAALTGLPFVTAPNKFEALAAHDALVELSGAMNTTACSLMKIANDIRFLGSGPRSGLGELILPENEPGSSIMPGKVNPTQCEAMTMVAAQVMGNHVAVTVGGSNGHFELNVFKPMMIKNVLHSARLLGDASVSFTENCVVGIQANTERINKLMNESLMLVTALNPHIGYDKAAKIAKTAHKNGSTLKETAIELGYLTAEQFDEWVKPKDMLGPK
* hit, by the source's call; ! = not confirmed by another sample; [ ] = another dose, or the depositor's remark. The list is not random: actives were taken first. Their share in the collection is about 2.8%. Unless noted, calls come from the whole dose curve; as a rule, active = well fitted curve in the direction sought with a large enough effect; inconclusive = small, poorly fitted or top-dose-only effect, or another doubt; inactive = no such curve, though single readings can be large; an effect the other way counts as inactive or inconclusive.

For Cc1ccc(Cl)c2sc(N3CCN(C(=O)C4CC4)CC3)nc12 the results were B2AR arrestin ag inactive, DRV1 agonist 73*, GALC G270D act inactive and FH mod -16%.
Screening Cc1oc(-c2cccc(Cl)c2)nc1CN1CCCC(C(=O)NCc2ccc(F)cc2)C1 (stereo not drawn) returned B2AR arrestin ag inactive, DRV1 agonist 70*, GALC G270D act inactive and FH mod -13%.
Cc1noc(C)c1S(=O)(=O)N(CC(=O)Nc1ccc(C(F)(F)F)cc1)c1ccc(C(C)C)cc1 was read as B2AR arrestin ag inactive, DRV1 agonist 10, GALC G270D act inactive and FH mod -22%.
Screening CCc1ccc(NC(=O)CSc2nc3n[nH]c(C)c3c(=N)n2-c2ccccc2C)cc1 returned B2AR arrestin ag inactive, DRV1 agonist 62*, GALC G270D act inactive and FH mod -1%.
Cc1ccc(Cn2c(C)c(CNCc3ccc(OC(C)C)cc3)c(C(=O)O)c2C)cc1 was read as B2AR arrestin ag inactive, DRV1 agonist 86*, GALC G270D act inactive and FH mod 7%.
Screening COc1cccc(CNCCSc2nnnn2C)c1OCc1ccc(Cl)cc1Cl returned B2AR arrestin ag inactive, DRV1 agonist inconclusive, GALC G270D act inactive and FH mod inconclusive.
Screening Cc1ccc(-n2ncc3c(NCCc4ccccc4)ncnc32)cc1Cl returned B2AR arrestin ag inactive, DRV1 agonist 117*, GALC G270D act inactive and FH mod -15%.
CN(C)C(=O)C(CCN1CCC(O)(c2ccc(Cl)cc2)CC1)(c1ccccc1)c1ccccc1 was read as DRV1 agonist -19, GALC G270D act inactive and FH mod -16%[53.3 µM].
Screening Cc1ccc2nc3c(c(Nc4ccc(C)c(C)c4)c2c1)CCC3 returned B2AR arrestin ag inactive, DRV1 agonist 101*, GALC G270D act inactive and FH mod -10%.
Nc1nc2c(ncn2C2OC3COP(=O)(O)OC3C2O)c(=O)[nH]1 (stereo not drawn) was read as FH mod 0%.
CCOC(=O)CC(NC(=O)Cn1nnc(-c2ccc(Cl)cc2)n1)c1ccc(OC)cc1 (stereo not drawn) was read as B2AR arrestin ag inactive, DRV1 agonist 2, GALC G270D act inactive and FH mod 3%.
NS(=O)(=O)c1ccc(CCNC(=O)c2nc(SCc3ccccc3F)ncc2Cl)cc1 was read as B2AR arrestin ag inactive, DRV1 agonist 83*, GALC G270D act inactive and FH mod 6%.
`CNC(=O)c1ccccc1Nc1nc(Nc2ccc3c(c2OC)CCCC(N2CCN(CCO)CC2)C3)ncc1Cl` (stereo not drawn) gave FH mod 2%.
Screening COc1ccc2nc3sc(C(=O)NCCc4ccc(Cl)cc4)cc3cc2c1 returned B2AR arrestin ag inactive, DRV1 agonist -1, GALC G270D act inactive and FH mod 0%.
For CCOC(=O)C(Cc1ccccc1)NC(=O)Cn1nnc(-c2ccc(C)cc2)n1 (stereo not drawn) the results were B2AR arrestin ag inconclusive, DRV1 agonist 62*, GALC G270D act inactive and FH mod -8%.
Screening Cc1cccc(C)c1NC(=O)CN1C(=O)c2ccccc2Sc2ncccc21 returned B2AR arrestin ag inactive, DRV1 agonist 0, GALC G270D act inactive and FH mod -4%.
For Cc1cc(O)c(C)c(C)c1O the results were DRV1 agonist -11, GALC G270D act inactive and FH mod 3%[53.3 µM].
For CCCCCOC(=O)Nc1nc(=O)n(C2O[C@H](C)[C@@H](O)[C@H]2O)cc1F (stereo partly drawn) the results were FH mod 2%.
Screening Cc1cc(N2CCN([C@@H]3CN[C@H](C(=O)N4CCSC4)C3)CC2)n(-c2ccccc2)n1 returned FH mod -1%.
For Cc1ccc(-n2ncc3c(Nc4cccc(C)c4)ncnc32)cc1 the results were B2AR arrestin ag inactive, DRV1 agonist inconclusive, GALC G270D act inactive and FH mod -18%.
Screening C[n+]1cc2c3c(ccc2c2ccc4cc5c(cc4c21)OCO5)OCO3 returned DRV1 agonist inconclusive, GALC G270D act inactive and FH mod 16µM*!.
Screening COc1ccc2[nH]cc(CCNC(=O)Nc3cccc(F)c3)c2c1 returned B2AR arrestin ag inactive, DRV1 agonist 93*, GALC G270D act inactive and FH mod -13%.
Cc1ccccc1CCNC(=O)c1cc2ccccn2n1 was read as B2AR arrestin ag inactive and DRV1 agonist 32.
`COc1cc(CNCCSc2nnnn2C)cc(Cl)c1OCc1ccccc1` gave B2AR arrestin ag inactive, DRV1 agonist 89*, GALC G270D act inactive and FH mod -5%.
Screening Cc1ccc(CNC(=O)Cc2ccc(NC(=O)N3CCSc4ncccc43)cc2)cc1 returned B2AR arrestin ag inactive, DRV1 agonist 8, GALC G270D act inactive and FH mod 0%.
`CC(C)[C@](O)(c1ccc2cc(OC(F)F)c(OC(F)F)cc2c1)c1cn[nH]n1` gave FH mod -6%.
Screening Cc1cccc(N(C)S(=O)(=O)c2nnc(NC(=O)c3cccs3)s2)c1 returned B2AR arrestin ag inactive, DRV1 agonist 73*, GALC G270D act inactive and FH mod -7%.
`COc1ccc(-c2noc(CSc3nc4ccccc4[nH]3)n2)cc1OC` gave B2AR arrestin ag inactive, DRV1 agonist 67*, GALC G270D act inactive and FH mod -18%.
Screening Cc1ccc(-n2ncc3c(NCCc4ccccc4)ncnc32)cc1 returned B2AR arrestin ag inactive, DRV1 agonist 94*, GALC G270D act inactive and FH mod -3%.
Cc1ccc(COC(=O)N2CC[C@@H](CNc3ncccn3)[C@@H](F)C2)cc1 was read as FH mod 0%.
For COc1ccc2[nH]cc(CCNC(=O)Nc3c(C)cccc3C)c2c1 the results were B2AR arrestin ag inactive, DRV1 agonist 32, GALC G270D act inactive and FH mod -7%.
